Screening data: PubChem BioAssay, several laboratories
This is a sample that favours compounds with a hit; in the whole collection about 2.5% have one here.
NPR2 activator = GC-B (human) receptor activation. P20594. HEK293-GC-B cells, CNP EC30, cGMP TR-FRET; 0% at EC30 CNP, 100% saturating CNP. activation, % at 10 µM. 0.11% of 370,000 active;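 active = activation at 10 µM reaching about 35% in either raw or pattern-adjusted values, limit read from the data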
Target sequence (P20594 whole entry, looked up): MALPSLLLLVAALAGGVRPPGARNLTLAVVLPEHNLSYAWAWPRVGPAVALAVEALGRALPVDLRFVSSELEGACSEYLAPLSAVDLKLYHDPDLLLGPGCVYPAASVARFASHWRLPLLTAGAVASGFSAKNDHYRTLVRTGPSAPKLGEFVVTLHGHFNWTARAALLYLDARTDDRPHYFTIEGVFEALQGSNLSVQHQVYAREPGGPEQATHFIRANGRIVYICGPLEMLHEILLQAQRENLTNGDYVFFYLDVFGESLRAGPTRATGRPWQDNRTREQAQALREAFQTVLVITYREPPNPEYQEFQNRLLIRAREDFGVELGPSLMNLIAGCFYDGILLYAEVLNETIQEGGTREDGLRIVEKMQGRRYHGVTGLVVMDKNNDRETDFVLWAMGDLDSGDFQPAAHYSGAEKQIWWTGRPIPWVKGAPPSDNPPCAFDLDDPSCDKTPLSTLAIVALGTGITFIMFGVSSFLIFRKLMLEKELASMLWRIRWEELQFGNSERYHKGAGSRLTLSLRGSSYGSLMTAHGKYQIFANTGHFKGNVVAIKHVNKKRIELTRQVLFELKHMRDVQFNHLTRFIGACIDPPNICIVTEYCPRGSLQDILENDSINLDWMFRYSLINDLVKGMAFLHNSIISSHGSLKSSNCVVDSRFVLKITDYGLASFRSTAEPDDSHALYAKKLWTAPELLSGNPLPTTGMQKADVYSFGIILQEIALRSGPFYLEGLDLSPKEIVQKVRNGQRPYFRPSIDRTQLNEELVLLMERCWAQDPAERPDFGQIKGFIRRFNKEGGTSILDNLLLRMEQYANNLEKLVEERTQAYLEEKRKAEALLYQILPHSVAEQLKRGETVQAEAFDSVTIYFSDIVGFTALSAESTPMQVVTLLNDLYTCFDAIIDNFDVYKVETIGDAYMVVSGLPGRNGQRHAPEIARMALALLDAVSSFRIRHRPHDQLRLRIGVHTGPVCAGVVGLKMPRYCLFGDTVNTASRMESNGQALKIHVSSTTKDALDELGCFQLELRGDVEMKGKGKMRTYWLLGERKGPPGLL
HSF1 inh = HSF1 inhibition; activity change, negative = inhibition, % at 7.5 µM (by protocol); NIH3T3-HGL HSE-luciferase, MG132-induced, luminescence 8 h; hits give low values; AID 2098; 0.77% of 300,000 active;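 active = more than half of replicate wells show activity change below -50%, luminescence cut by over half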;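 also: luciferase reports HSF-1 transcriptional activity via heat shock element; 0% = median of DMSO wells and -100% = zero luminescence signal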
Dyrk1A ADPGlo = inhibitors of rat Dyrk1A kinase; Q63470; ADP-Glo luminescence, NFATc1 peptide; inhibition, % at 12.5 µM; 0.43% of 310,000 active; in the data active = inhibition above about 50%;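 also: plate controls were vehicle with enzyme for no effect and no enzyme for full effect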
GC-A act = GC-A (human) enzyme activation. 0.14% of 370,000 active. P16066. HEK293 GC-A cells, cGMP TR-FRET, EC30 ANP; 0% at EC30 ANP, 100% saturating ANP. AID 1671463. activation, % at 10 µM; in the data active = activation above about 40%
aDG glyco act = alpha-DG glycosylation activation; activation, % at 10 µM; 0.22% of 360,000 active; Pro5-aDG cells, alpha-DG glycosylation AlphaScreen (IIH6); 0% Pro5, 100% B10-LARGE cell signal; AID 624168;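 active = activation of at least 8% versus controls, or a plate z-score of at least 8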;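 also: Pro5 are CHO cells carrying HIG-tagged alpha-DG that lacks glycosylation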
HSF1 activator = increases HSF-1 driven luciferase reporter signal. activation, % at 9 µM. 1.7% of 300,000 active. AID 504408. NIH3T3-HGL HSF-1 luciferase reporter, MG132, 8 h; 100% = twice DMSO control signal;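 active = mean replicate activation of at least 50% with a set share of replicates each reaching 50%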;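 also: 0% = median of the neutral control wells and 100% = twice that signal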
An asterisk follows results filed as active; x = not tested or not shown.

SMILES	NPR2 activator	HSF1 inh	Dyrk1A ADPGlo	GC-A act	aDG glyco act	HSF1 activator
CCC(=O)Nc1cc(SCCO)cc([N+](=O)[O-])c1	5	2	4	3	0	-3
O=C(Cc1coc2ccc3ccccc3c12)NCc1ccccc1	-3	-4	-6	-1	0	-8
Cc1ccc(SCc2cn3cccnc3n2)cc1	-10	23	0	0	0	44
Cc1cccc(Nc2nnc(SCC(=O)c3c(N)n(C4CC4)c(=O)[nH]c3=O)s2)c1	0	x	x	-1	0	x
O=C(O)/C=C/c1ccc2ccccc2n1	3	-2	-9	0	0	-6
CCCCNc1c(-c2ccc(SC(C)CC)c(OC)c2)nc2ccc(C)cn12 (stereo unspecified)	-4	6	-3	23	1	15
Cc1ccc(NC(=O)CN(C)C(C)C(=O)N2CC(C)CC(C)C2)cc1 (stereo unspecified)	2	x	x	2	0	x
CCC(C(=O)N1CCOCC1)n1c2ccccc2c2nc(=O)cc(C)n21 (stereo unspecified)	-1	-2	-3	-6	0	0
O=C(Nc1ccc(N2CCOCC2)c(Cl)c1)c1cccnc1Cl	2	2	0	0	2	2
O=C(COC(=O)c1ccc(-c2nnc(-c3ccccc3)o2)cc1)c1ccccc1	-8	39	-4	-4	0	51*
Cc1ccc(C)c(Nc2ncccc2C(=O)NCc2cccs2)c1	-2	24	-3	0	0	55*
Cc1ccc(N2C(=O)c3cccc4cccc(c34)C2=O)cc1	-2	-3	0	3	1	-3
CCN(CC(=O)NCc1ccc(Cl)cc1)C(=O)COc1ccc(C)cc1C	-1	4	-3	-7	0	14
O=C(OCC(=O)N1CCOCC1)c1ccccc1Br	-1	2	12	-2	0	15
COc1cc(C2C(C#N)=C(N)N(N(C)C)C3=C2C(=O)CC(C)(C)C3)ccc1O (stereo unspecified)	2	-76*	1	0	0	-80
CCc1ccc(-c2nc(CS(=O)CC(=O)NCc3cccnc3)c(C)o2)cc1 (stereo unspecified)	-4	-74*	8	7	0	-78
COc1cc(OC)c(S(=O)(=O)N2CCOCC2)cc1S(=O)(=O)N1CCOCC1	-1	-4	1	2	0	-4
O=c1c(/C=N\NS(=O)(=O)c2ccccc2)coc2ccc(Cl)cc12	5	-75*	18	2	0	-79
COc1ccc(CC2(CO)CCN(CC3=Cc4cc(Cl)ccc4OC3)CC2)cc1	-8	10	-2	-10	13*	2
COC(=O)C(NS(C)(=O)=O)(c1c(C)[nH]c2ccccc12)C(F)(F)F (stereo unspecified)	-1	1	3	-2	0	1
CC(=O)N(Cc1cc2c(C)cc(C)cc2[nH]c1=O)C1CCCCC1	2	8	10	-1	0	31
O=[N+]([O-])c1cccnc1NCCc1ccccc1	-1	27	2	-1	0	45
CCn1c(O)c(N=NC(=O)C2C(=O)NCC2c2ccccc2)c2ccccc21 (stereo unspecified)	2	-4	2	-2	0	8
O=C(O)c1ccc(C[n+]2c(-c3ccccc3)csc2Nc2ccccc2)cc1	-1	19	5	-2	0	17
O=C(OCn1ncc(Br)c(Br)c1=O)c1c(F)cccc1F	x	-95*	x	x	x	-96
SMILES	NPR2 activator	HSF1 inh	Dyrk1A ADPGlo	GC-A act	aDG glyco act	HSF1 activator
O=C(CSc1nnnn1C1CC2CCC1C2)Nc1ccnc2ccccc12 (stereo unspecified)	0	x	7	-5	7.4*	x
Nc1cc(C(=O)OCC(=O)NCCCc2ccccc2)ccc1Cl	-3	0	5	3	0	31
NC(=NCCc1c[nH]c2ccccc12)NS(=O)(=O)c1cc(F)ccc1F	12	-5	0	1	0	2
CCCCN(CC)c1nc(N)c2c(N)nc(OCC)cc2c1C#N	-7	22	-3	9	1	57*
Nc1nonc1N/N=C/c1c(O)ccc2ccccc12	-5	26	5	5	0	62*
O=C(Nc1ccc(F)cc1)c1ccc(S(=O)(=O)N2CCCC2)cc1	6	-8	9	-2	0	-12
C=CC(=O)Oc1ccc(N2Cc3ccccc3C2=O)cc1	x	63	x	x	0	70*
Cc1ccc(-c2cn(-c3ccccc3)c(=S)[nH]2)cc1C	-3	-61*	-4	1	0	-69
COc1ccc2c(CC(=O)NCc3cccs3)coc2c1	-1	13	x	-3	0	9
N#Cc1nc(-c2ccco2)oc1N1CCN(Cc2ccccc2)CC1	-8	-80*	1	-8	0	-85
Cc1ccc(C(=O)/C=C\C(=O)c2ccc(C)cc2)cc1	13	231	-6	16	0	294*
Cc1ccccc1Cn1c(=N)n(CC(O)c2ccco2)c2ccccc21 (stereo unspecified)	-17	10	-7	-26	0	1
O=C(CCNS(=O)(=O)c1cccc2nsnc12)NCc1cccs1	-1	-80*	-1	-1	0	-83
CCCOc1ccc(C(=O)NNC(=S)NC(=O)c2cccs2)cc1	0	-55*	-1	-1	3	-62
Cc1ccc(/C=N/N=C/c2ccc(C)s2)s1	0	36	2	3	0	78*
Cc1ccc(S(=O)(=O)N(C)C)cc1NC(=S)N(C)C1CCN(C)CC1	2	6	-3	4	0	55*
O=C1C(=O)c2ccc(-c3ccccc3)cc2-c2ccccc21	-8	-95*	6	-9	-1	-95
Cc1ccc(-n2cc(CN3CCN(Cc4nccn4C)CC3)c(-c3cccc(C)c3)n2)cc1	1	28	9	5	1	51*
Cc1nc2scc(-c3ccc(Cl)cc3)c2c(=O)n1N	-6	68	0	0	0	94*
CCC(C)Sc1cc(-c2nc3ccc(Cl)cn3c2NC2CCCCC2)ccc1OC (stereo unspecified)	29	x	2	40	0	x
CN(C)c1ccc(/C=C/c2nc3ccccc3s2)cc1	x	-80*	4	x	0	-82
O=C(c1cccs1)N1N=C(c2ccccc2)CC1c1ccccc1O (stereo unspecified)	-20	x	-2	-21	0	x
CO[C@H]([C@H](C)/C=C/N(C)C=O)[C@@H](C)C(=O)CC[C@H](C)[C@H](O)[C@H](C)[C@H]1OC(=O)/C=C/C(C)=C/C[C@H](O)C[C@@H]2C=CC[C@@H](C[C@H](OC)C(C)(O)[C@@H](OC)C[C@@H](OC)[C@@H]1C)O2 (stereo partly specified)	-31	x	x	-28	x	x
O=C1CN(C(=O)Cn2ncc(Cl)c(Cl)c2=O)c2ccccc2N1	2	36	x	-4	0	34
